In PubChem BioAssay (Tox21):
Records with an inconclusive call do not appear. Active and inactive are the calls of the source. Unless noted, the call rests on the fitted dose curve; in most records, active means well fitted curve in the direction sought with a large enough effect in the repeat runs; inconclusive means weak or mixed curves; inactive means no such curve, though single readings can be large; an effect the other way counts as inactive or inconclusive.

Assays:
[1] = qHTS RealTime-Glo MT Cell Viability Assay in HEK293 cells - 0 hour (AID 1224880); further: top concentration of the series differs between compounds; nearly all actives have a fitted effect of over 45% in size
How it was run: (§1)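 Tox21 screen in HEK293 using RealTime-Glo MT chemistry, with cells and reagent co-dispensed. Luminescence proportional to viable cell number was captured at intervals during 40 h compound exposure at 37 C.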

[2] = A CellTox Green Cytotoxicity Assay to monitor cytotoxicity in HepG2 cells - 0 hour (AID 1224882); further: nearly all actives have a fitted effect of over 35% in size
How it was run: (§2)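 Nonlytic assay: viable cells exclude the dye, so fluorescence scales with cell death. HepG2 at 600 cells/well, compounds added after 5 h, signal read across 40 h.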

[3] = A CellTox Green Cytotoxicity Assay to monitor cytotoxicity in HepG2 cells - 32 hour (AID 1224883); further: nearly all actives have a fitted effect of over 50% in size
How it was run: as §2

[4] = A CellTox Green Cytotoxicity Assay to monitor cytotoxicity in HEK293 cells - 8 hour (AID 1224884); further: nearly all actives have a fitted effect of over 35% in size
How it was run: (§3)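 Seeding of HEK293 cells together with cytotoxicity dye preceded a 5 h incubation at 37 C/5% CO2. Test compounds in DMSO were then added and fluorescence monitored across 40 h.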

[5] = qHTS RealTime-Glo MT Cell Viability Assay in HepG2 cells - 16 hour (AID 1224885); further: nearly all actives have a fitted effect of over 50% in size
How it was run: (§4)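 Compound treatment began 5 h after plating HepG2 cells (600/well) with NanoLuc luciferase and prosubstrate. Plates stayed at 37 C for 40 h; luminescence was captured at six time points, 0 h through 40 h.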

[6] = qHTS RealTime-Glo MT Cell Viability Assay in HEK293 cells - 24 hour (AID 1224886); further: top concentration of the series differs between compounds; nearly all actives have a fitted effect of over 50% in size
How it was run: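 Quantitative high-throughput screen of the Tox21 10K library in HEK293: cells and RealTime-Glo reagents plated together, compound added at 5 h, luminescence monitored through 40 h at 37 C.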

[7] = qHTS RealTime-Glo MT Cell Viability Assay in HEK293 cells - 8 hour (AID 1224887); further: top concentration of the series differs between compounds; nearly all actives have a fitted effect of over 50% in size
How it was run: as §1

[8] = A CellTox Green Cytotoxicity Assay to monitor cytotoxicity in HEK293 cells - 16 hour (AID 1224888); further: nearly all actives have a fitted effect of over 35% in size
How it was run: as §3

[9] = qHTS RealTime-Glo MT Cell Viability Assay in HepG2 cells - 0 hour (AID 1224889); further: nearly all actives have a fitted effect of over 50% in size
How it was run: as §4

[10] = A CellTox Green Cytotoxicity Assay to monitor cytotoxicity in HepG2 cells - 8 hour (AID 1224890); further: nearly all actives have a fitted effect of over 45% in size
How it was run: as §2

[11] = qHTS assay to identify small molecule antagonists of the estrogen receptor alpha (ER-alpha) signaling pathway using the BG1 cell line in the presence of 0.1 nM 17-beta-estradiol - cell viability counter screen (AID 1259241); further: nearly all actives have a fitted effect of over 40% in size
How it was run: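 CellTiter-Fluor read (30 min, 37C) on ER-alpha/ERE-luc VM7Luc4E2 cells; 22 hr compound treatment; agonist 0.1 nM E2 final; same-well multiplex.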

[12] = qHTS assay to identify small molecule antagonists of the androgen receptor (AR) signaling pathway using the MDA cell line in the presence of 0.5 nM R1881 - cell viability counter screen (AID 1259242); further: nearly all actives have a fitted effect of over 45% in size
How it was run: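 R1881 at 0.5 nM final stimulated MDA-kb2 cells during 16 hr compound treatment at 37C. Cytotoxicity read: CellTiter-Fluor fluorescence after 30 min.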

[13] = biological target: Estrogen receptor (Homo sapiens) (UniProt P03372); test: qHTS assay to identify small molecule antagonists of the estrogen receptor alpha (ER-alpha) signaling pathway using the BG1 cell line in the presence of 0.1 nM 17-beta-estradiol (AID 1259244); further: nearly all actives have a fitted effect of over 50% in size
Chain of Estrogen receptor (Homo sapiens) (P03372 whole entry, looked up): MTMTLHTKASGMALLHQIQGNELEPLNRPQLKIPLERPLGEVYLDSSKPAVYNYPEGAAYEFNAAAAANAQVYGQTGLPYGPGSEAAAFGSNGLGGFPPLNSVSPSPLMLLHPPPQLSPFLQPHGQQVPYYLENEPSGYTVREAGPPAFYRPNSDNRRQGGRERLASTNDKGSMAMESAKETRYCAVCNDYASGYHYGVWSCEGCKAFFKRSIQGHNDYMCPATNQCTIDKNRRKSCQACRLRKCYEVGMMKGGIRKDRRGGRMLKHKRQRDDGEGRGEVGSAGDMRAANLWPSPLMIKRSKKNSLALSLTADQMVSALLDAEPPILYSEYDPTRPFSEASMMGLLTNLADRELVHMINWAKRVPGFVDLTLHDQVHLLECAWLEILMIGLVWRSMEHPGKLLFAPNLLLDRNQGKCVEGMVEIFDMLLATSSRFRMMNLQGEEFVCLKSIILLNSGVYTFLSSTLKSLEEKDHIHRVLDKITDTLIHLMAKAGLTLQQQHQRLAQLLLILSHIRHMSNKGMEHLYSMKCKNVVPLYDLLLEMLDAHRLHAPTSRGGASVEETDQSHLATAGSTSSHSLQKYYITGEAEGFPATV
How it was run: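 VM7Luc4E2; 4xERE-luciferase; 0.1 nM E2 final; 22 h co-incubation, 37C; ONE-Glo luminescence after 30 min at room temperature.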

[14] = qHTS assay to identify small molecule phospholipidosis (PLD) inducers (AID 1259344; active means well fitted curve in the direction sought with a large enough effect; an effect the other way counts as inactive or inconclusive)
How it was run: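 Quantitative HTS in HepG2: compound plus LipidTOX Red dye for 24 h, paraformaldehyde fixation with Hoechst 33342, widefield high-content imaging; amiodarone as positive and DMSO as negative control.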

[15] = qHTS assay to identify small molecule HDAC inhibitors (AID 1259364);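 further: wild-type HCT-116 cells with endogenous class I/II HDAC activity; top concentration of the series differs between compounds; nearly all actives have a fitted effect of over 45% in size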
How it was run: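 Relative class I and II HDAC activity is taken from the luminogenic signal in HCT-116 cells, with compound exposure 2 hr and reagent development 30 min at room temperature.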

[16] = qHTS assay to identify small molecule agonists of the sonic hedgehog signaling (Shh) pathway - cell viability counter screen (AID 1259366); further: nearly all actives have a fitted effect of over 50% in size
How it was run: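 Fluorescence from CellTiter-Fluor reports live cells in this counter screen. NIH/3T3-derived Gli1-Luc reporter cells receive test compounds for 24hr at 37C; reagent goes in at 23hr.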

[17] = qHTS assay to identify small molecule antagonists of the sonic hedgehog signaling (Shh) pathway - cell viability counter screen (AID 1259367); further: nearly all actives have a fitted effect of over 55% in size
How it was run: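 Seed 3T3 Gli1-Luc cells at 2,000 per well; incubate 4 hr; add compound in DMSO, then conditioned medium; incubate at 37C with 5% CO2; add CellTiter-Fluor after 23 hr; read fluorescence 1 hr later.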

[18] = qHTS assay to identify small molecule HDAC inhibitors - cell viability counter screen (AID 1259365)
How it was run: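 To flag cytotoxic hits, 1,500 wild-type HCT-116 cells per well, plated the day before, receive test compounds for 2hr at 37 C before CellTiter-Glo reagent and a luminescence read.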

[19] = A CellTox Green Cytotoxicity Assay to monitor cytotoxicity in HEK293 cells - 32 hour (AID 1224881); further: nearly all actives have a fitted effect of over 40% in size
How it was run: as §3

Measured: Potency

COP(=S)(OC)Oc1ccc(SC)c(C)c1
not listed: [18] | [19]
inactive: all other assays above

Cc1cccc(C)c1NC(=O)CN1CCCC1=O
not listed: [19]
inactive: all other assays above

CSc1nnc(C(C)(C)C)c(=O)n1N
not listed: [8] | [13] | [14]
inactive: all other assays above

Nc1ncc([N+](=O)[O-])s1
not listed: [14] | [19]
inactive: all other assays above

C=CCN=C=S
not listed: [8]
inactive: all other assays above

CNC(=O)Oc1cccc2ccccc12
not listed: [19]
inactive: all other assays above

CN(C)CCC#N
not listed: [8] | [14] | [18]
inactive: all other assays above

Cl/C=C/Cl
not listed: [8] | [14]
inactive: all other assays above

Cc1cc(O)ccc1Cl
not listed: [8]
inactive: all other assays above
